Laboratory results reported in PubChem BioAssay AID1159580 (chemical genetic matrix, 2015).
Where “and” joins values, the source holds several entries; their conditions need not be identical. Equal entries are not always repeated. Screen size: about 5,500 compounds; about 2,000 (36%) were called active. Another 18% or so got no clear call; they are omitted. Cut-off read from the data, not from the text of the source: active = normalized growth mostly below about 0.91 (no sharp cut-off); inconclusive = no clear call, values can overlap the other calls; inactive = mostly above about 0.92. This is one part of the list.

Experiment: chemical genetic growth profiling, strain panel (AID 1159580);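 note: tested at 20 µM; growth read once vehicle control cultures reached saturation at 30 °C; 1 = growth at the plate median or of vehicle wells; lower values mean less growth of the strain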
Settings: S. cerevisiae deletion strains, growth OD

Measured: normalized growth

NC[C@H]1O[C@H](OC2[C@@H](N)C[C@@H](N)[C@H](O[C@H]3O[C@H](CO)[C@@H](O)[C@H](N)[C@H]3O)[C@H]2O)[C@H](O)[C@@H](O)[C@@H]1O (some centres undefined)
inactive: locus YAL013W, strain DEP1, hits give low values 0.997 | locus YAL021C, strain ccr4, hits give low values 0.993 | locus YAL026C, strain drs2, hits give low values 0.998 | locus YAL030W, strain snc1, hits give low values 1 | locus YBL061C, strain skt5, hits give low values 1.01 | locus YBR009C, strain hhf1, hits give low values 1.01 | locus YBR021W, strain FUR4, hits give low values 0.97 | locus YBR023C, strain chs3, hits give low values 0.983 | locus YBR171W, strain sec66, hits give low values 0.989 | locus YBR229C, strain ROT2, hits give low values 0.988 | locus YBR231C, strain swc5, hits give low values 0.998 | locus YBR279W, strain paf1, hits give low values 1.01 | locus YCL011C, strain gbp2, hits give low values 0.999 | locus YCL016C, strain dcc1, hits give low values 0.985 | locus YCL029C, strain bik1, hits give low values 0.985 | locus YCL061C, strain MRC1, hits give low values 0.99 | locus YCL069W, strain vba3, hits give low values 0.998 | locus YCR088W, strain abp1, hits give low values 0.994 | locus YDL005C, strain med2, hits give low values 0.994 | locus YDL035C, strain GPR1, hits give low values 1.02 | locus YDL040C, strain nat1, hits give low values 1 | locus YDL074C, strain BRE1, hits give low values 0.991 | locus YDL101C, strain DUN1, hits give low values 0.986 | locus YDL134C, strain PPH21, hits give low values 1.01 | locus YDL185W, strain tfp1, hits give low values 0.997 | locus YDL192W, strain arf1, hits give low values 0.98 | locus YDR001C, strain nth1, hits give low values 0.995 | locus YDR069C, strain doa4, hits give low values 1 | locus YDR101C, strain arx1, hits give low values 0.99 | locus YDR137W, strain rgp1, hits give low values 0.997 | locus YDR150W, strain NUM1, hits give low values 1 | locus YDR159W, strain sac3, hits give low values 1 | locus YDR162C, strain NBP2, hits give low values 1 | locus YDR195W, strain ref2 0.961 | locus YDR297W, strain sur2, hits give low values 0.998 | locus YDR318W, strain mcm21, hits give low values 0.978 | locus YDR334W, strain swr1, hits give low values 0.988 | locus YDR335W, strain msn5, hits give low values 1 | locus YDR388W, hits give low values 0.993 | locus YDR392W, strain spt3, hits give low values 0.935 | locus YDR502C, strain sam2, hits give low values 1.01 | locus YEL003W, strain gim4, hits give low values 1.01 | locus YEL037C, strain rad23, hits give low values 1.01 | locus YEL061C, strain CIN8 (second series), hits give low values 0.999 | locus YEL061C, strain CIN8, hits give low values 0.997 | locus YER015W, strain faa2, hits give low values 0.978 | locus YER016W, strain bim1, hits give low values 1.01 | locus YER110C, hits give low values 0.97 | locus YER111C, strain swi4, hits give low values 0.994 | locus YER155C, strain BEM2 (second series), hits give low values 0.993 | locus YER155C, strain BEM2, hits give low values 0.993 | locus YER167W, strain BCK2, hits give low values 0.989 | locus YFR010W, strain ubp6, hits give low values 1 | locus YGL078C, strain dbp3, hits give low values 0.973 | locus YGL086W, strain mad1, hits give low values 1 | locus YGL167C, strain pmr1, hits give low values 1.01 | locus YGL173C, strain kem1, hits give low values 0.996 | locus YGL227W, strain vid30, hits give low values 0.991 | locus YGL240W, strain doc1, hits give low values 0.99 | locus YGL248W, strain PDE1, hits give low values 0.984 | locus YGL253W, strain hxk2, hits give low values 1.01 | locus YGR135W, strain pre9, hits give low values 0.943 | locus YGR252W, strain gcn5, hits give low values 0.967 | locus YHR013C, strain ard1, hits give low values 0.982 | locus YHR027C, strain rpn1, hits give low values 1 | locus YHR030C, strain SLT2, hits give low values 0.991 | locus YHR079C, strain IRE1 (second series), hits give low values 0.982 | locus YHR079C, strain IRE1, hits give low values 0.993 | locus YHR094C, strain hxt1, hits give low values 0.975 | locus YHR129C, strain ARP1, hits give low values 0.994 | locus YHR142W, strain chs7, hits give low values 0.998 | locus YHR200W, strain rpn10, hits give low values 0.993 | locus YIL066C, strain RNR3, hits give low values 0.994 | locus YIL073C, strain SPO22, hits give low values 0.954 | locus YIL125W, strain kgd1, hits give low values 0.987 | locus YIR030C, strain dcg1, hits give low values 0.99 | locus YJL092W, strain hpr5, hits give low values 1 | locus YJL095W, strain BCK1 (second series), hits give low values 0.997 | locus YJL095W, strain BCK1, hits give low values 0.99 and 1.01 | locus YJL115W, strain asf1, hits give low values 0.997 | locus YJL129C, strain trk1, hits give low values 0.991 | locus YJL134W, strain LCB3, hits give low values 0.996 | locus YJL154C, strain vps35, hits give low values 0.992 | locus YJL164C, strain tpk1, hits give low values 0.991 | locus YJL166W, strain qcr8, hits give low values 0.99 | locus YJL168C, strain set2, hits give low values 0.978 | locus YJL187C, strain SWE1 (second series), hits give low values 0.984 | locus YJL187C, strain SWE1, hits give low values 0.997 | locus YJR043C, strain POL32, hits give low values 1.03
